D2 antag = D2 dopamine receptor (human) antagonism. P14416. HEK293 TREx D2 cells, calcium flux, dopamine EC80. inhibition, % at 10 µM. 2% of 340,000 active; in the data active = inhibition above about 30%; inactive = below that, where a call was filed; note: 0% is about no effect
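Compounds are added to dye-loaded, induced HEK293 T-REx cells coupled to calcium release via D2; after a 3 min kinetic read an EC80 dopamine stimulus is given and fluorescence is recorded for 3 more min.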
D2 PAM-1 = D2 dopamine receptor (human) potentiation; AID 485347; P14416; HEK293 T-REx D2, calcium flux, EC20 dopamine potentiation; potentiation, % at 10 µM; 0.34% of 340,000 active;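 active = potentiation over 3 SD above the plate norm, cut at about 30% in these data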; note: 0% is about no effect
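Calcium flux readout, no-wash dye, 1 read/s. Inducible HEK293 Trex D2 line, overnight 30 C. Compound alone 180 s (agonist flags), then EC20 dopamine, another 180 s to score potentiation.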
D2 PAM-2 = positive allosteric modulators of human D2 dopamine receptor; AID 624464; DiscoveRx D2 beta-arrestin cells, luminescence, 90 min; 100% = 57 uM dopamine signal; P14416; potentiation, % (no concentration beside the values); 0.23% of 360,000 active; in the data active = potentiation above about 50%; inconclusive = mostly about 30% to 49%
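PathHunter beta-arrestin assay in DiscoveRx D2 cells. Compounds were added with an EC20 of dopamine (50 nM final) for 90 min at 37 deg C. Luminescence was read 1 h after detection reagent, with 57 uM dopamine as the EC100 control.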
D2 ag-1 = activates the human D2 dopamine receptor | P14416 | DiscoveRx PathHunter D2 beta-arrestin, luminescence, 90 min; 100% = 57 uM dopamine signal | activation, % (no concentration beside the values) | 0.084% of 360,000 active | AID 624465; in the data active = activation above about 40%; inconclusive = between about 15% and that limit
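DiscoveRx PathHunter D2 beta-arrestin cells (2,100/well) attached overnight, then compound-stimulated 90 min at 37 C in HBSS/10 mM HEPES/0.1% Tween-20 buffer; beta-galactosidase complementation read by luminescence after 1 h at ambient temperature. Dopamine 57 uM final (EC100) as control.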
D2 ag-2 = activates the human D2 dopamine receptor; HEK293 T-REx D2 cells, calcium flux agonist mode; P14416; 0.53% of 340,000 active; activation, % at 2 µM;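 active = activation over 3 SD above normal in the single-dose calcium agonist read, cut at about 30% in these data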; note: 0% is about no effect
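Agonism is scored from calcium flux in a force-coupled, inducible HEK293 cell line expressing D2, read kinetically for 180 s after compound addition against dopamine controls.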
D3 ag = activates human D3 dopamine receptor beta-arrestin recruitment; 4% of 2,300 active; shares compounds with D2 ag-2; Potency, µM (titrated, usually from 76.9 µM), for inactives: top-dose activation, most hits filed as activators; DiscoveRx D3 beta-arrestin cells, luminescence, 90 min;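 note: potency is the fitted concentration of half-maximal effect; 100% = dopamine control response; nearly all actives have a fitted effect of over 70% in size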
Target sequence (P35462 whole entry, looked up): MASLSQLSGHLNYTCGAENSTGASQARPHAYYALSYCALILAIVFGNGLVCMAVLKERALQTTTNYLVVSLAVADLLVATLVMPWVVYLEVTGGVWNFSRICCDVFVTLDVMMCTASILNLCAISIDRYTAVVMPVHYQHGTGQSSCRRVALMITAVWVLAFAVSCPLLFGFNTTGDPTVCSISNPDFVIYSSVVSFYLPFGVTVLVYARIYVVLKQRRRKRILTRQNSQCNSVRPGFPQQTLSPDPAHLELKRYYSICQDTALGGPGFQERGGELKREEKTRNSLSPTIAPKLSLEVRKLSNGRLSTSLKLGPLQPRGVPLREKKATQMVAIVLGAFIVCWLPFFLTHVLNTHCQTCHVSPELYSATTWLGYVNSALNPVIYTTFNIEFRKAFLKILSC
D2 ag-3 = D2 receptor agonism, beta-arrestin counterscreen | AID 720507 | DiscoveRx PathHunter D2 beta-arrestin, luminescence, 90 min; response scale: percent relative to full dopamine signal | Potency, µM (highest dose often 76.9 µM), without a hit: at the highest dose activation, usual class: activators | 5.9% of 2,300 active | shares compounds with D2 ag-2; note: potency is the fitted concentration of half-maximal effect; % of control where 0% means no effect; nearly all actives have a fitted effect of over 70% in size
Active calls of the source: *; ? = inconclusive; / = no result given; ! = repeats disagree. Sampled rows, rich in hits. Any-hit rate of the full collection: about 2.4%. Unless noted, calls come from the whole dose curve; as a rule, active = well fitted activation curve with a large enough effect; inconclusive = small, poorly fitted or top-dose-only effect; inactive = flat fitted curve, though single readings scatter.

SMILES	D2 antag	D2 PAM-1	D2 PAM-2	D2 ag-1	D2 ag-2	D3 ag	D2 ag-3
Cc1cc(C)nc(/N=C(\N)Nc2ccc([N+](=O)[O-])cc2)n1	37*	-9	-2	1	15	-7%	-4%
Cc1cc(C)cc(NC(=O)N2CCC(CN3CCc4ccccc4C3)CC2)c1	/	-13	/	/	/	/	/
CCCN(CC(=O)Nc1ccccc1C)C(=O)c1ccc2c(c1)OCO2	-9	8	-11	-2	-2	-4%	-2%
CCCCC(=O)Nc1cc(-c2cn3cccnc3n2)ccc1C	/	11	/	/	0	/	/
Cc1cc(C(=O)O[C@H]2[C@H](Cc3ccccc3)NS(=O)(=O)[C@H]3C[C@@H]4C=C[C@]23O4)ccc1[N+](=O)[O-]	1	-6	-8	-4	0	-8%	-3%
Cc1ccc2[nH]cc(C(=O)CN3CCN(c4ccccn4)CC3)c2c1	34*	-28	-42	2	19	10%	4%
O=S(=O)(c1ccc(OCC(O)CN2CCC(Cc3ccccc3)CC2)cc1)N1CCOCC1 (centres undefined)	27	-23	-16	7	63*	-4%	20%
CCC(=O)Nc1ccc(C(=O)n2nc(C)cc2C)cc1	-26	15	1	-3	1	/	/
COc1ccc([C@H](C)NC[C@H](O)c2ccc(O)c(NC=O)c2)cc1	4	-5	-17	-3	33*	-1%	0%
CCc1ccccc1OCCCN1CCCC1	/	-13	-4	7	/	/	/
OC(COCC1COc2ccccc2O1)CN1CCN(c2ccccn2)CC1 (centres undefined)	83*	-23	25	45*!	77*	?	?
CN(C)CCNC(=O)C12CC3(C)CC(C)(CC(C)(C3)C1)C2	2	-15	-29	-1	27	-16%	-3%
COc1ccccc1N1CCN(Cc2cccs2)CC1	83*	-19	-26	-1	18	-27%	-3%
CCCn1c(N2CCN(C(=O)Nc3ccc(Cl)cc3)CC2)nc2ccccc21	/	/	7	?	/	13%	?
CC1(C)CC(=O)C=C(c2ccc3ccccc3c2)C1	/	4	-8	0	/	-2%	3%
Cc1ccc(C(=O)COC(=O)CCS(=O)(=O)c2ccccc2)cc1[N+](=O)[O-]	/	/	-32	-11	/	-22%	-16%
COc1ccccc1NC(=S)N1CCN(c2ccccn2)CC1	/	/	-9	1	/	-2%	6%
O=C(CN1CCN(c2ccccn2)CC1)Nc1ccc(OCc2ccccc2)cc1	57*	9	?	41*	13	-5%	?
CCOC(=O)C1=CN(Cc2cccc(-c3ccc(Cl)nc3)c2)S(=O)(=O)N(C)C1C (centres undefined)	/	/	2	3	/	/	/
COc1ccc2nc(N(CCN(C)C)C(=O)/C=C/c3cccs3)sc2c1	1	-8	-19	-1	0	/	/
COc1ccccc1NC(=O)C(C)OC(=O)C(C)SCC(=O)Nc1ccc(C)cc1 (centres undefined)	10	-14	-20	-3	-1	-2%	-3%
O=C(CN1CCN(c2ccccn2)CC1)Nc1ccccc1F	57*	-15	6	9	73*	29%	28%
O=C(Cn1cc2c(n1)CCCC2)NCCCN1CCN(c2ccccc2F)CC1	76*	-30	-8	-1	18	-6%	3%
O=C(c1ccco1)N1CCN(Cc2ccccc2Br)CC1	78*	-31	?	?	76*	?	50µM*
CC(=O)Nc1ccc(NC(=O)C2CCN(S(=O)(=O)c3cccc4nonc34)CC2)cc1	10	21	-1	2	0	/	/
SMILES	D2 antag	D2 PAM-1	D2 PAM-2	D2 ag-1	D2 ag-2	D3 ag	D2 ag-3
N/C(=N\OC(=O)c1ccc(Br)cc1)c1cccc([N+](=O)[O-])c1	-12	-2	?	6	0	/	/
CC(NCC(O)COc1ccccc1)C1COc2ccccc2O1 (centres undefined)	64*	-28	-10	?	65*	8%	15%
Cc1cc(C(C)(C)C)cc(S(=O)(=O)NCCc2ccncc2)c1C	1	4	2	1	2	-2%	0%
CCCOc1ccc(N2C(=O)CC(NNC(=O)c3ccc(COc4ccccc4)o3)C2=O)cc1 (centres undefined)	-1	3	-12	6	-1	/	/
Cc1ccc(CNC(=O)c2cc3sc(Cl)cc3n2C)cc1	/	-6	/	/	/	/	/
Cc1ccccc1NC1=NC(=S)N(CC(N)=O)C12CCOC(C)(C)C2 (centres undefined)	44*	-8	-6	-3	1	/	/
COc1ccc([C@H]2CC(=O)C=C(c3ccc4cc[nH]c4c3)C2)cc1	0	-4	-3	-2	-1	2%	-2%
C/C(Cn1cnc([N+](=O)[O-])n1)=N\NC(=O)c1ccc(O)cc1O	-4	17	1	-4	6	?	1%
O=S(=O)(c1ccc(F)cc1)N1CCc2ccccc21	36*	3	7	1	8	4%	2%
COc1ccccc1C(=O)NCC(=O)N/N=C/c1cn[nH]c1-c1ccccc1	22	-22	8	5	67*	8%	3%
CCc1ccc(NC(=O)CSc2nc3ncccc3[nH]2)cc1	/	4	/	/	-1	/	/
CC(C)c1cccc(-c2ccc3c(c2)S(=O)(=O)c2cccc(C(=O)O)c2C3=O)c1	-2	-7	-14	-4	-1	-1%	0%
CC1CN(C(=O)CNC(=O)Cc2cccc3ccccc23)CC(C)O1 (centres undefined)	-22	-11	0	-2	1	1%	0%
Cc1ccc(CN(C)C2CCN(C)CC2)cc1	-5	13	-4	-3	0	/	/
O=C(CCN1C(=O)COc2ccccc21)NCCCN1CCN(c2ccccc2F)CC1	82*	-26	-14	14	69*	17%	19%
Cc1[nH]nc2c1C(c1ccsc1)C1=C(CC(C)(C)CC1=O)N2 (centres undefined)	10	-4	-14	-3	42*	-10%	-6%
Cc1[nH]c2ccccc2c1CN1CCN(c2ccccn2)CC1	56*	-22	-17	3	51*	-12%	6%
CCOc1ccc(-n2c(=S)sc3c(=O)[nH]c(SCC(=O)NCc4ccco4)nc32)cc1	45*	-4	-7	0	0	0%	-3%

Screening data as filed in PubChem.
